This note sets out measurements from PubChem BioAssay (NCATS).

Inconclusive results are not listed. Unmarked numbers belong to inactive results. Calls follow the shape of the dose curve; as a rule, active = well fitted inhibition curve with a large enough effect; inconclusive = small, poorly fitted or top-dose-only effect; inactive = flat fitted curve, though single readings scatter. Square brackets hold non-standard residues; d marks the D form. Peptide text beside a SMILES is read from it. * marks the point of attachment. ξ: configuration not given here. ξTyr(βOH) = NC(C(=O)O)C(O)c1ccc(O)cc1; AFC = O=c1cc(C(F)(F)F)c2ccc(N*)cc2o1; ξPhe(βξ-Me) = CC(c1ccccc1)C(N)C(=O)O; GABA = NCCCC(=O)O

This assay addresses Aldehyde dehydrogenase, mitochondrial (Homo sapiens) (UniProt P05091). As to the kind of experiment: qHTS for Inhibitors of the Aldehyde Dehydrogenase Family (ALDH2) Primary screen (AID 2061308).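 Also: plate controls were vehicle for no effect and reference inhibitor for full effect; nearly all actives have a fitted effect of over 55% in size.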 As to conditions: ALDH2 enzyme inhibition qHTS, 1536-well; series mostly up to 56 µM; activity change, negative = inhibition: at the top concentration.
For `CC(O)/C=C/C1(O)C(C)C(O[C@@H]2O[C@H](CO)[C@@H](O)[C@H](O)[C@H]2O)C(O)CC1(C)C` (stereo not given in full), the “activity change, negative = inhibition” value is 10% [at 28 µM]. For `CC1(C)CCC2(C(=O)OC3OC(COC4OC(CO)C(O)C(O)C4O)C(O)C(O)C3O)CCC3(C)C(=CCC4C5(C)CCC(OC6OCC(O)C(O)C6O)C(C)(C)C5CCC43C)C2C1O` (stereo not given) the value was 15.5% [at 16.9 µM]; for `CC(=O)N[C@@H](Cc1c[nH]c2ccccc12)C(=O)N[C@@H](CCC(=O)O)C(=O)N[C@@H](Cc1cnc[nH]1)C(=O)N[C@@H](CC(=O)O)C(=O)Nc1ccc2c(C(F)(F)F)cc(=O)oc2c1` (Ac-WEHD-{AFC}), -4.04%; for `CC(=O)OC[C@]12[C@H](OC(C)=O)C(=O)[C@@H]3[C@@H](OC(C)=O)[C@@]14O[C@@]3(C)COC(=O)c1cccnc1[C@@H](C)[C@H](C)C(=O)O[C@@H]([C@H](OC(C)=O)[C@@H]2OC(C)=O)[C@]4(C)O`, 6.29% [at 16.9 µM]. For `O=C(/C=C/c1ccc(O)cc1)OC[C@H]1O[C@@H](O/C(=C\c2ccccc2)C(=O)O)[C@H](O)[C@@H](O)[C@@H]1O` the value was 3.04% [at 28 µM]; for `CC1NC(=O)CCCNC(=O)C(Cc2c[nH]c3ccccc23)NC(=O)C(C)NC(=O)C(C(C)C)NC(=O)C(C(C)c2ccccc2)NC(=O)C(C(C)C)NC1=O` (stereo not drawn) (cyclo([GABA]AV[ξPhe(βξ-Me)]VAW); configuration not given here), 11.4% [at 16.9 µM]; for `O=S(=O)(N[C@H]1CCCC[C@@H]1N1CCOCC1)c1ccc(Cl)cc1`, 16.3%.

Consider `O=C(Nc1nc2cc(C(F)(F)F)cc(NC3CC3)n2n1)c1cccnc1`, for which the “activity change, negative = inhibition” value was 1.65%.

Consider `CCOC(=O)N1CCC(N2CCC[C@@H](NC(=O)c3ccccc3C)C2)CC1`, for which the “activity change, negative = inhibition” value is 4.77%. For `C=C1CCC[C@]2(C)CC[C@@H](C(=C)C(=O)O)[C@H](O)[C@@H]12` the value was 15.7%; for `C=C(C(=O)O)C1CC(O)C2(C)CCCC(C)(O)C2C1` (stereo not given), -1.63%. As to `CC(C)C1NC(=O)C(CC2(O)c3ccccc3N3C(=O)C(Cc4ccccc4)NC32)NC1=O` (stereo not given), the “activity change, negative = inhibition” value was -11.9% [at 28 µM]. In the case of `CC(C)c1cc2c(c(O)c1O[C@@H]1O[C@H](CO)[C@@H](O)[C@H](O)[C@H]1O)CC1(O)CCC(O)C(C)(C)C1CC2` (stereo not given in full), the “activity change, negative = inhibition” value is -2.44% [at 28 µM].

Turning to `COc1cccc(OC)c1-c1ccc(C[C@H](NC(=O)c2c(Cl)cccc2Cl)C(=O)O)cc1`, the “activity change, negative = inhibition” value was -1.26%. On to `CC1=C2C3OC(=O)C(C)C3(O)CCC2(C)CCC1=O` (stereo not given), for which the “activity change, negative = inhibition” value is -0.466%. For `C[C@@H]1O[C@@H](O[C@H]2[C@H](O)[C@@H](O[C@@H]3O[C@H](CO)[C@H](O)[C@H](O)[C@H]3O)[C@H](O[C@H]3CC[C@@]4(C)C(CC[C@]5(C)C4CC=C4[C@@H]6CC(C)(C)CC[C@]6(C(=O)O[C@@H]6O[C@H](CO)[C@@H](O)[C@H](O)[C@H]6O)CC[C@]45C)C3(C)C)O[C@@H]2C(=O)O)[C@H](O)[C@H](O)[C@H]1O` (stereo not given in full) the value was 4.84% [at 16.9 µM]; for `C=C1CC[C@@H]2[C@](C)(CO)[C@H](O)CC[C@@]2(C)[C@@H]1C/C=C1/C(=O)OCC1O` (stereo not given in full), 6.35%; for `C=C1C(OC(C)=O)CCC2(C)CCC(C(C)(C)O)CC12` (stereo not given), 8.51%. For `CC1CCC2(C)CCC3(C)C(=CCC4C5(C)CCC(O)C(C)(C(=O)O)C5CCC43C)C2C1C` (stereo not given) the value was -3.11% [at 28 µM]. For `C=C1CC/C=C(/CO)C(=O)C[C@@H]2[C@@H]1C[C@@]2(C)COC(C)=O` the value was 13.8%; for `C=C(C(=O)O)C1CCC(C)C2CCC(=O)OC2(C)C1` (stereo not given), -11.1%. With `COC(=O)c1cc(OC)cc(OC)c1C(=O)c1c(OC)cc2c(c1O)C1CCCC(C)(O2)O1` (stereo not given), the “activity change, negative = inhibition” value was -6.3% [at 28 µM]. The figure for `CC1=C2C(=O)C=C(CO[C@@H]3O[C@H](CO)[C@@H](O)[C@H](O)[C@H]3O)[C@@H]2[C@H]2OC(=O)[C@H](C)[C@@H]2CC1` is -2.23% [at 28 µM]; for `O=C(O)CCCCCC[C@H]1C(=O)NC(=O)N1CC[C@@H](O)C1CCCCC1` it is -9.02%; for `C[C@@H]1O[C@@H](O[C@H]2[C@H](OC(=O)[C@]34CCC(C)(C)C[C@H]3C3=CCC5[C@@]6(C)CC[C@H](O[C@@H]7O[C@H](CO[C@@H]8OC[C@H](O)[C@H](O)[C@H]8O[C@@H]8OC[C@@H](O)[C@H](O)[C@H]8O)[C@@H](O)[C@H](O)[C@H]7O)C(C)(C)C6CC[C@@]5(C)[C@]3(C)C[C@H]4O)O[C@H](CO)[C@@H](O)[C@@H]2O)[C@H](O[C@@H]2O[C@H](CO)[C@@H](O)[C@H](O)[C@H]2O)[C@H](O)[C@H]1O[C@@H]1OC[C@@H](O)[C@H](O[C@@H]2OC[C@@H](O)[C@H](O)[C@H]2O)[C@H]1O` (stereo not given in full) it is 6.45% [at 11.2 µM].

With `CC1=CC(=O)OC(C)(CC(C)(O)C(=O)O)C1` (stereo not given), the “activity change, negative = inhibition” value was 6.48%. The figure for `C[C@H](O)C(O)(C(=O)OCc1ccccc1NC(=O)CCC(N)C(=O)O)[C@H](C)O` (stereo not given in full) is -1.87% [at 28 µM]; for `C=C(C)C1CC2(CO)C(=CC1=O)CCC(O)C2C` (stereo not given) it is 1.75%; for `OC[C@@]1(O)CO[C@@H](OC[C@H]2O[C@@H](OCc3ccccc3)[C@H](O)[C@@H](O)[C@@H]2O)[C@@H]1O` it is 8.44% [at 28 µM]. As to `COc1cc(/C=C/C(=O)OC2CC(C)=C(C(=O)O)/C2=C/CO[C@@H]2O[C@H](CO)[C@@H](O)[C@H](O)[C@H]2O)ccc1O` (stereo not given in full), the “activity change, negative = inhibition” value is -8.71% [at 28 µM]. For `CC1(C)CC[C@]2(C(=O)O[C@@H]3O[C@H](CO)[C@@H](O)[C@H](O)[C@H]3O)CC[C@]3(C)C(=CCC4[C@@]5(C)C[C@@H](O)[C@H](O)[C@@](C)(CO)C5[C@H](O)C[C@]43C)C2C1` (stereo not given in full) the value was -11.9% [at 16.9 µM]; for `C=C1C(=O)O[C@@H]2/C=C(/C)CC3C=C(C[C@H](OC(=O)/C(C)=C\C)[C@@H]12)C(=O)O3` (stereo not given in full), -2.28%; for `CC1=C[C@H]2[C@@H](CC1=O)[C@H](C)C[C@H](O)[C@H]2C(C)C`, -21.9%.

With `CC(=O)[C@@H]1C[C@H](C(C)(C)O[C@@H]2O[C@H](CO)[C@@H](O)[C@H](O)[C@H]2O)CC[C@@]2(CO)OC(=O)C[C@@H]12`, the “activity change, negative = inhibition” value was 9.65% [at 28 µM].

As for `CC(=O)O[C@@H]1[C@@H](CO)O[C@@](CO)(O[C@H]2O[C@H](COC(=O)/C=C/c3ccccc3)[C@@H](O)[C@H](O)[C@H]2O)[C@H]1O`, the “activity change, negative = inhibition” value is 26.4% [at 28 µM].

`COC(=O)c1cc(OC)cc(OC)c1C(=O)c1c(OC)cc2c(c1O)C1CCC(O)C(C)(O2)O1` (stereo not given): the “activity change, negative = inhibition” value was 3.8% [at 28 µM]. For `CC(C)C1NC(=O)CNC(=O)C2CCCN2C(=O)C(Cc2c[nH]c3ccccc23)NC(=O)CNC(=O)C(C(O)c2ccc(O)cc2)NC(=O)CNC1=O` (stereo not given) (cyclo(G[ξTyr(βOH)]GWPGV); configuration not given here) the value was -0.0859% [at 16.9 µM]. For `O=c1c2ccccc2nc2n1CCC2O` (stereo not given) the value was -4.37% [at 81.8 µM]; for `COC(=O)C1=COC(OC2OC(CO)C(O)C(O)C2O)C2C1C=CC2(O)CO` (stereo not given), -0.463% [at 28 µM]; for `O=S(=O)(Nc1ccc(C(O)(C(F)(F)F)C(F)(F)F)cc1)c1cccs1`, -0.545%.
